# Inconclusive results are not listed. Entries that show only a call come without a potency. Active and inactive are the calls of the source. The call rests on the fitted dose curve; in most records, active means well fitted curve in the direction sought with a large enough effect; inconclusive means small, poorly fitted or top-dose-only effect, or another doubt; inactive means no such curve, though single readings can be large; an effect the other way counts as inactive or inconclusive.
# Legend:
# [1] = Tertiary RLuc qRT-PCR qHTS assay for Zika virus inhibitors (AID 1347169); further: nearly all actives have a fitted effect of over 55% in size; further: potency means the concentration at half of the fitted maximal effect
# Outline: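 Vero cells (1,000/well) infected with recombinant ZIKV-RLuc (Cambodian) at MOI 1-2 after compound addition, 48-72 hrs at 37 degrees C. Live-cell Renilla luciferase substrate added; luminescence read after 1-1.5 hrs.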
# [2] = HepG2 cells viability qHTS for Zika virus inhibitors (AID 1347168)
# Outline: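 To flag cytotoxic protease inhibitors, viability is measured by ATP-dependent luminescence (CellTiter Glo) after cells attached overnight receive compound for 24 to 48 hours in DMEM with 4% FBS.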
SMILES,Potency [1],outcome [2]
O=[N+]([O-])c1cccc2[nH]c(CNc3nc(N4CCOCC4)nc4c3ncn4-c3ccsc3)nc12,0.117 µM (active),
CC(C)(C)Nc1nc2cc(Cl)c(Cl)cc2nc1S(C)(=O)=O,10.4 µM (active),
C=CC/C=C\C/C=C\CCCCCCCc1cccc(O)c1C(=O)O,inactive,inactive
C=C[C@H]1[C@H](O[C@@H]2O[C@H](CO)[C@@H](O)[C@H](O)[C@H]2O)OC=C(C(=O)OC)[C@H]1CCOC(=O)c1cc(O)c(O)c(O)c1,inactive,inactive
O=C(O)/C=C/c1ccc(-c2ccc(O)c(C34CC5CC(CC(C5)C3)C4)c2)cc1,0.415 µM (active),inactive
CC1(C)CC2=C3C=CC4C5(C)CCC(O)C(C)(C)C5CCC4(C)C3(C)CCC2(C)C(O)C1 (configuration not stated),,inactive
CC(C)c1cccc2c(-c3ccccc3)cc(-c3ccc(-c4ccc(C(=O)O)cc4)[nH]3)nc12,,inactive
OC/C=C/C=C/[C@H]1Cc2cc(O)cc(O)c2O1,inactive,
COc1cc(Nc2nc3ccccc3nc2NS(=O)(=O)c2ccc(NC(=O)c3ccc(OC)c(C)c3)cc2)cc(OC)c1,,inactive
CC(C)CC(=O)OC1OC=C(CO[C@@H]2O[C@H](CO)[C@@H](O)[C@H](O)[C@H]2O)C2CC(O)C(O)(CO)C12 (some centres not stated),inactive,
COc1ccc(Cl)c(Nc2nc3ccccc3nc2NS(=O)(=O)c2cccc(NC(=O)C(C)(C)N)c2)c1,14.7 µM (active),inactive
CC1(C)CC[C@]2(C(=O)O)CC[C@]3(C)C(=CCC4[C@@]5(C)C[C@@H](O)[C@H](O)C(C)(C)C5CC[C@]43C)C2C1 (some centres not stated),9.06 µM (active),inactive
